WT yeast gro inh: growth inhibition of WT yeast, mitochondrial fusion screen | mitochondrial fusion phenotypic screen, WT strain | inhibition, % at 10 µM | 190,000 compounds, 2.1% hits | AID 1362; in the data active = inhibition above about 58%; tested in S. cerevisiae
Cl transport mod: KCC2 (human) Cl- transport modulation; AID 1456; KCC2 cells, thallium flux FluoZin-2 fluorescence; Q9H2X9; 190,000 compounds, 2.2% hits; B-score of Tl+ flux slope (higher = more flux/activation; lower = inhibition) at 10 µM;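 active = thallium flux slope and its plate-corrected score both differing from the plate sample mean at a set confidence after two filtering rounds, in either direction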;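 note: slope of fluorescence scaled to starting intensity during 10 to 20 s after thallium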
L major viab: inhibitors of Leishmania major promastigote growth; AID 1063; Leishmania major promastigotes, resazurin fluorescence viability; inhibition, % at 10 µM; 200,000 compounds, 9% hits; in the data active = inhibition above about 50%;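 note: promastigotes grown with compound for 44 hours at 28 °C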
ROMK mod: modulators of human ROMK potassium channel | B-score at 10 µM | 130,000 compounds, 2% hits | Tet-inducible ROMK, thallium flux fluorescence; actives lie on both sides | AID 1918 | P48048;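 active = signal ratio slope over the read window, or its plate-corrected B-score, at least 3 SD from the plate mean, either direction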;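 note: B-score of the F/F0 ratio slope over 7 to 12 s after thallium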
m-calpain inh: calpain II (pig) inhibition. purified calpain II, fluorogenic peptide substrate, 30 min. inhibition, % at 16 µM. 220,000 compounds, 0.37% hits. AID 1236;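 active = inhibition above about 50%, limit read from the data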
The depositor's hits bear a star; i = inactive; . = no result shown. Sampled rows, rich in hits. Any-hit rate of the full collection: about 12%.

SMILES	WT yeast gro inh	Cl transport mod	L major viab	ROMK mod	m-calpain inh
N#CCCn1nc(-c2ccccc2)cc1Nc1ccccc1NC(=O)c1cccs1	5	-2.1	59*	.	9
CC(C)(C)NCC(O)COCc1ccc(Cl)cc1 (stereo not given)	2	0.62	-7	0.068	6
CCN1C(=O)CC(N2CCN(c3ccc(C(=O)c4ccncc4)cc3)CC2)C1=O (stereo not given)	0	.	73*	0.69	16
COc1cccc(/C=N/NC(=O)C(=O)NCc2cccnc2)c1O	-3	-0.24	98*	-0.15	3
O=C(NCc1ccccn1)c1ccc(Cn2c(=S)[nH]c3ccc(Br)cc3c2=O)cc1	-3	2	9	0.06	-89
O=C(O)c1ccccc1C(=O)N(Cc1ccccc1)Cc1ccccc1	3	.	-7	-0.058	-25
Cc1cc(C)c2nc(NNC(=O)c3ccc(S(=O)(=O)N4CC(C)CC(C)C4)cc3)sc2c1 (stereo not given)	11	-0.003	99*	0.14	-68
OCCN1CCN(C(c2cccs2)c2ccc3cccnc3c2O)CC1 (stereo not given)	1	2.2	53*	.	10
COc1ccc(N2CCN(Cc3nc4scc(-c5ccccc5)c4c(=O)[nH]3)CC2)cc1	19	-0.6	62*	-0.59	16
NNc1nc2c(-c3ccc(Cl)cc3)nnn2c2ccccc12	20	0.49	86*	-0.35	-139
Cc1noc(C)c1CN(C(=S)NC1CC1)c1ccccc1	-7	1	-5	0.93	0
COc1ccc(NC(=O)c2ccc3ccccc3n2)cc1S(=O)(=O)Nc1ccccc1Cl	14	0.21	98*	.	-12
COc1ccc(/C=N/NC(=O)c2snnc2C)c(OC)c1OC	-6	1.1	16	0.22	-82
O=C(Nc1ccc2c(c1)OCO2)N1CCN(c2ncccn2)CC1	7	.	-9	.	-16
Cc1ccc(S(=O)(=O)/N=C2/NC(=O)/C(=C/c3ccc(Br)o3)S2)cc1	-18	0.76	51*	-1.9	20
C/C(N)=C(/C#N)C(=O)CSc1nnc(Nc2cccc(C)c2)s1	-15	-0.64	76*	.	-27
CCC1=NN(C(=O)Cc2ccc([N+](=O)[O-])cc2)C(O)(c2ccncc2)C1 (stereo not given)	14	1.9	-2	-1.4	21
Cc1ccccc1OCCN1C(=O)c2ccccc2C1=O	-5	-0.64	-8	.	18
Cc1ccc(OCc2nc(-c3ccccn3)no2)c(Br)c1	6	-4	-3	0.82	-1
CC(Sc1nc(N)cc(=O)[nH]1)C(=O)Nc1sc2c(c1C#N)CCCC2 (stereo not given)	-9	-0.98	-4	-0.33	0
Cc1ccc(SC[C@H](CC(C)C)N2CCN(C)CCC2=O)cc1	.	0.41	.	.	-11
COc1cccc(CNC(=O)CCC2CCCN(C(=O)CCC(F)(F)F)C2)c1 (stereo not given)	7	-0.77	7	0.65	16
Cc1cccc(Oc2nc(CN3CCOCC3)nc3sc4c(c23)CCCC4)c1	32	-0.74	99*	-0.48	-26
O=c1c(Cl)c(Nc2cccc(Cl)c2)cnn1-c1nc2ccccc2s1	39	0.43	56*	-0.023	6
Cc1cc(C)c(O)c(-c2cc(C(=O)Nc3cccnc3)[nH]n2)c1	.	0.63	.	.	-43
SMILES	WT yeast gro inh	Cl transport mod	L major viab	ROMK mod	m-calpain inh
O=C(N/C=C/c1ccc(Cl)cc1)NCc1ccc(Cl)cc1	6	-0.55	60*	.	-5
CCn1c(=N)n(CC(O)c2ccccc2)c2ccccc21 (stereo not given)	-10	.	12	-1.3	2
CC1CCCCN1C/C=C/c1ccccc1[N+](=O)[O-] (stereo not given)	-16	-0.75	85*	0.23	5
Cc1cccc(-n2cc(CN(C)Cc3nccn3C)c(-c3cccc(F)c3)n2)c1	59	0.21	47	0.04	-3
CCn1cc(C(=O)NCCc2ccccc2)c(=O)c2cc(F)c(N3CCN(C)CC3)cc21	62*	-1.5	97*	-1.1	-92
C/C(=N\Nc1ccc(F)cc1)c1ccncc1	23	1.4	84*	-0.53	-4
CC(C)CCN(C(=S)Nc1cccc(F)c1)C(C)c1cccs1 (stereo not given)	59*	0.58	21	-0.81	32
Cc1ccc(NC(=O)CN(C)C(=O)Cn2ncc(Cl)c(Cl)c2=O)cc1	-8	1.2	73*	.	-83
O=C(O)c1cc(C(F)(F)F)nc2c(C(F)(F)F)cccc12	-1	-0.17	-1	.	0
O=C(Nc1cccc(C(=O)N2CCN(Cc3ccccc3)CC2)c1)c1ccccc1	7	-1.9	75*	.	-23
O=C(c1ccc(Cl)c(Cl)c1)N1CCC(O)(CN2CCOCC2)CC1	-1	0.4	79*	0.72	3
Fc1ccc(Nc2ccc3ccccc3n2)c(F)c1	39	0.026	26	-1.2	19
Cc1cnc(C(=O)NC(C)CCc2ccccc2)cn1 (stereo not given)	-11	-0.22	-5	0.049	9
CN1CCN(c2ccc(Cl)cc2NC(=O)c2cccc(S(=O)(=O)N(C)C)c2)CC1	9	0.95	99*	-0.033	-1
COCCN(C(=S)Nc1c(C)cc(C)cc1C)C(C)c1cccnc1 (stereo not given)	-2	0.07	89*	0.7	-5
C=CCN(c1ccccc1)S(=O)(=O)c1ccc(Cl)c(C(=O)OCC(=O)c2[nH]c(C)c(C(C)=O)c2C)c1	7	0.05	76*	.	28
CCN(CC)c1ccc(/C=C2\CCC(/C=C(\C#N)C(=O)Nc3ccccc3F)=C2N2CCOCC2)cc1	35	0.44	2	0.3	-26
COc1ccc(-c2csc(NC3=NCCCCC3)n2)cc1	9	0.61	88*	-0.79	4
COc1ccccc1N1CC(C)(C)C(=O)N(C(=O)c2c(F)cccc2Cl)C1=S	.	0.35	.	0.095	-4
COc1ccc(OC)c(-n2c(=S)[nH]c3cc(C(=O)N(C)Cc4ccccc4)ccc3c2=O)c1	-16	0.73	-4	.	-60
CCC(C)NCC(O)COCc1ccc(Cl)cc1 (stereo not given)	-12	-0.01	60*	.	16
COc1ccccc1CN(Cc1nc2ccccc2c(=O)[nH]1)S(=O)(=O)c1ccc2ccccc2c1	6	0.066	90*	.	4
COc1cc(/C=C/C(=O)CC(=O)/C=C/c2ccc(O)c(OC)c2)ccc1O	0	i	49	.	0
O=C(COc1ccc(Nc2ccccc2)cc1)OCC(=O)N1CCCCC1	.	-0.87	.	.	12
COc1cc(OC)cc(C(=O)N[C@H](C(=O)Nc2nc3c(s2)CCCC3)C(C)C)c1	-2	-0.08	90*	-1.3	-4
SMILES	WT yeast gro inh	Cl transport mod	L major viab	ROMK mod	m-calpain inh
Nc1ncc(Br)cc1S(=O)(=O)NCCC(=O)Nc1cccc(Cl)c1	57	-0.085	64*	.	10
Cc1ccc(C)c(OCC(O)CN2CCC(C)CC2)c1C (stereo not given)	17	.	100*	-1.9	12
COc1ccc(S(=O)(=O)N2CCC(C(=O)N3CCc4ccccc4C3)CC2)cc1Cl	16	-3.1	96*	.	2
COc1ccc(Cc2nnc(SCC(=O)N3CCc4ccccc4C3)o2)cc1	11	-1.1	-2	.	-5
O=C(O)/C(=C\c1cccs1)c1ccc(F)cc1	-4	0.34	7	0.64	-69
Cc1ccc(N(CCCCN2C(=O)c3ccccc3C2=O)C(=O)c2ccc(Cl)s2)cc1	13	-1.4	2	.	50*
COc1ccc(N2CCN(CCCNS(=O)(=O)c3ccc4c(c3)oc(=O)n4C)CC2)cc1	11	-0.0091	-8	.	-31
